Some test systems named below: NCI-H23 lung; NCI-H226 lung; NCI-H322M lung; HOP-62 NSCLC; NCI-H460 lung; HOP-92 NSCLC; A549/ATCC NSCLC; 786-0 renal; COLO 205 colon; NCI-H522 lung.
Test in all cases: NCI-60 one-dose screen, 48 h (100 = growth as untreated, 0 = no growth, -100 = all killed)
What all share (details): 10 µM unless noted

The panel holds about 83,000 compounds, 20% with a hit somewhere; the sample as a whole holds those more often.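 In brief: 96-well plates, 48 h treatment, single concentration, percent growth endpoint.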 Active and inactive are the calls of the source. The calls were made as follows: active = growth percent below 10; inactive = the rest.

Take `O=C(O)C(C(=O)O)c1cccc2ccccc12`: the growth is 99.9% (inactive) in the test on NCI-H23 lung; 102% (inactive) in the test on NCI-H226 lung; 101% (inactive) with NCI-H322M lung; 92.7% (inactive) in the test on HOP-62 NSCLC; 104% (inactive) in the test with NCI-H460 lung; 94.5% (inactive) in the test on HOP-92 NSCLC. Further, the growth was 94.4% (inactive) in the test with A549/ATCC NSCLC, 95.4% (inactive) in the test with 786-0 renal and 110% (inactive) in the test with COLO 205 colon.
For `C[C@@H]1C(=O)[C@@H]2C[C@@H](O)[C@@H](O)C[C@]2(C)[C@H]2CC[C@@]3(C)C(=C12)CC[C@@H]3[C@@](C)(O)[C@H](O)CCC(C)(C)O`, the growth in the test on NCI-H23 lung was 103% (inactive); with NCI-H226 lung it was 99.5% (inactive); in the test on NCI-H322M lung it was 95.2% (inactive); with HOP-62 NSCLC, 91% (inactive); in the test with NCI-H460 lung, 105% (inactive); in the test on HOP-92 NSCLC, 97.5% (inactive). In addition, the growth is 89% (inactive) in the test with NCI-H522 lung, 92.8% (inactive) in the test on A549/ATCC NSCLC, 100% (inactive) in the test on 786-0 renal and 117% (inactive) in the test on COLO 205 colon.
Consider `O=C(Nc1cc(Nc2ncccc2-c2ncnc3nc[nH]c23)ccc1F)c1cc(C(F)(F)F)cc(C(F)(F)F)c1`, for which the growth is -3.98% (active) with NCI-H23 lung; 16.8% (inactive) in the test with NCI-H226 lung; 46.7% (inactive) in the test on NCI-H322M lung; -14.4% (active) in the test on HOP-62 NSCLC; -30.4% (active) with NCI-H460 lung; -31.3% (active) in the test with HOP-92 NSCLC. For the same molecule, the growth in the test on A549/ATCC NSCLC was 0.774% (active); with 786-0 renal it was -3.09% (active); in the test with COLO 205 colon it was -60.2% (active).
As to `CCOC(=O)C(=Cc1c(-c2ccccc2)[nH]c2ccccc12)C(=O)OCC`, the growth is 50.7% (inactive) with NCI-H23 lung; 60.1% (inactive) in the test with NCI-H226 lung; 81.3% (inactive) with NCI-H322M lung; 75.9% (inactive) with HOP-62 NSCLC; 21.5% (inactive) with NCI-H460 lung; -5.04% (active) in the test on HOP-92 NSCLC. Further, the growth was 40.3% (inactive) in the test on A549/ATCC NSCLC, 90.4% (inactive) in the test with 786-0 renal and 58.7% (inactive) in the test with COLO 205 colon.
With `C=C1C(=O)O[C@H]2[C@H]1CC/C(COC(=O)N1CCC[C@H]1C(=O)Nc1ccc(OC)c(C(N)=O)c1O)=C\CC[C@@]1(C)O[C@@H]21`, the growth was 79.5% (inactive) with NCI-H23 lung; 52.8% (inactive) with NCI-H226 lung; 90.6% (inactive) with NCI-H322M lung; 88.6% (inactive) with HOP-62 NSCLC; 73.9% (inactive) in the test with NCI-H460 lung; -11.2% (active) in the test on HOP-92 NSCLC. Also, the growth in the test with A549/ATCC NSCLC was 75.4% (inactive); in the test on 786-0 renal it was 41.4% (inactive); in the test on COLO 205 colon it was -25.7% (active).
`Nc1n[nH]c2cccc(C#Cc3cccc(NC(=O)c4cc(N5CCOCC5)cc(C(F)(F)F)c4)c3)c12`: the growth in the test on NCI-H23 lung is 45% (inactive); with NCI-H226 lung, 43.9% (inactive); with NCI-H322M lung, 55.2% (inactive); with HOP-62 NSCLC, 48.2% (inactive); in the test on NCI-H460 lung, 47.3% (inactive); with HOP-92 NSCLC, 34.1% (inactive). The growth was 69.5% (inactive) in the test on A549/ATCC NSCLC, 57.7% (inactive) with 786-0 renal and 18.2% (inactive) in the test with COLO 205 colon.
For the molecule `O=C(Nc1nc(-c2ccccc2Cl)cs1)c1cc(-c2ccc(Br)cc2)nc2ccccc12`, the growth was 14.3% (inactive) in the test with NCI-H23 lung; 37.5% (inactive) in the test with NCI-H226 lung; 70.4% (inactive) in the test on NCI-H322M lung; 52.6% (inactive) with HOP-62 NSCLC; 45.9% (inactive) in the test with NCI-H460 lung; 21.4% (inactive) in the test on HOP-92 NSCLC. Also, the figures for the growth with A549/ATCC NSCLC, in the test on 786-0 renal and with COLO 205 colon were 37.5% (inactive), 75.3% (inactive) and 67.2% (inactive), respectively.
In the case of `CCCCCCCc1n(Cc2ccc3ccccc3c2)c2ccccc2[n+]1Cc1ccc2ccccc2c1`, the growth in the test with NCI-H23 lung was -76.9% (active); with NCI-H226 lung, -70.8% (active); with NCI-H322M lung it was -86% (active); in the test with HOP-62 NSCLC, -70.6% (active); with NCI-H460 lung it was -73% (active); in the test with HOP-92 NSCLC, -84.4% (active). The growth with A549/ATCC NSCLC was -77.5% (active); with 786-0 renal, -65.1% (active); in the test with COLO 205 colon, -75.8% (active).
Take `COC(=O)/C=C1\SC(=Nc2ccc(C(F)(F)F)cc2)N(CCc2c[nH]c3ccccc23)C1=O`: the growth with NCI-H23 lung was -4.71% (active); in the test with NCI-H226 lung, -62.7% (active); with NCI-H322M lung, -11% (active); in the test with HOP-62 NSCLC, -64.2% (active); with NCI-H460 lung, -47.4% (active); in the test with HOP-92 NSCLC, -48.7% (active). Moreover, the growth is -65% (active) in the test on NCI-H522 lung, 3.32% (active) in the test on A549/ATCC NSCLC, -74.1% (active) in the test on 786-0 renal and -62.9% (active) in the test with COLO 205 colon.
Regarding `CCCCn1c2cc(OCc3cn(-c4ccc(Cl)cc4)nn3)ccc2c2ccnc(C)c21`, the growth was 32.4% (inactive) in the test on NCI-H23 lung; 52.3% (inactive) in the test on NCI-H226 lung; 56.6% (inactive) with NCI-H322M lung; 41.2% (inactive) with HOP-62 NSCLC; 21.5% (inactive) in the test on NCI-H460 lung; 36.9% (inactive) in the test on HOP-92 NSCLC. Also, the growth in the test with A549/ATCC NSCLC was 42.1% (inactive); with 786-0 renal it was -10.3% (active); with COLO 205 colon, 21.9% (inactive).
For `C=C(C)[C@@H]1CC[C@]2(C(=O)O)CC[C@]3(C)[C@H](CC[C@@H]4[C@@]5(C)C[C@@H](CC#Cc6ccc(Cl)cc6)C(=O)C(C)(C)[C@@H]5CC[C@]43C)[C@@H]12`, the growth is 28.5% (inactive) with NCI-H23 lung; 40.2% (inactive) in the test with NCI-H226 lung; 55.6% (inactive) with NCI-H322M lung; 54.7% (inactive) with HOP-62 NSCLC; 34.8% (inactive) in the test on NCI-H460 lung; 67.9% (inactive) in the test on HOP-92 NSCLC. In addition, the growth in the test on A549/ATCC NSCLC is 31.3% (inactive); with 786-0 renal, 60.5% (inactive); in the test with COLO 205 colon, 53.8% (inactive).
Consider `O=C(CCc1nnc2sc(OCc3ccccc3)nn12)c1nc2ccc([N+](=O)[O-])cc2[nH]1`, for which the growth with NCI-H23 lung is 84.6% (inactive); in the test on NCI-H226 lung it was 94.8% (inactive); in the test with NCI-H322M lung, 93.3% (inactive); in the test on HOP-62 NSCLC, 102% (inactive); with NCI-H460 lung, 105% (inactive); in the test with HOP-92 NSCLC, 106% (inactive). Besides, the growth was 94.3% (inactive) with A549/ATCC NSCLC, 108% (inactive) in the test on 786-0 renal and 99.5% (inactive) in the test on COLO 205 colon.
Regarding `N#Cc1ccc(C2C3=C(CCCC3=O)OC3=C2C(=O)c2ccccc2C3=O)cc1` (stereo not drawn), the growth was 44.9% (inactive) with NCI-H23 lung; 114% (inactive) in the test on NCI-H226 lung; 106% (inactive) in the test with NCI-H322M lung; 111% (inactive) with HOP-62 NSCLC; 103% (inactive) in the test on NCI-H460 lung; 76.3% (inactive) in the test on HOP-92 NSCLC. Also, the growth in the test on A549/ATCC NSCLC was 108% (inactive); in the test with 786-0 renal it was 94.7% (inactive); in the test on COLO 205 colon it was 109% (inactive).
`COC(=O)c1oc2c(C(=O)/C=C/c3ccc(OC)cc3)c(OCCCN3CCCCC3)ccc2c1C`: the growth in the test with NCI-H23 lung was 22.1% (inactive); in the test with NCI-H226 lung, 89.4% (inactive); in the test on NCI-H322M lung, 17.8% (inactive); in the test with HOP-62 NSCLC, 1.98% (active); in the test on NCI-H460 lung, 4.2% (active); with HOP-92 NSCLC, -38.8% (active). The growth was -3.52% (active) in the test with A549/ATCC NSCLC, 1.16% (active) in the test on 786-0 renal and 29.2% (inactive) with COLO 205 colon.

Source of the values: PubChem BioAssay (NCI).
